Results on four molecules are retold here after PubChem BioAssay (EPA / NIEHS).

Results filed as inconclusive are left out. The source holds several records for some structures; these can differ, active in one and inactive in another. Calls of active or inactive are those of the source. The calls were made as follows, unless noted: active = hit-call score of the fitted dose curve at least 0.9, where 1 is the maximum; inactive = score below 0.9.

Read-out in assay [1]: NAD(P)H dehydrogenase [quinone] 1 (NQO1), NQO1 (gene 1728)
The assay can be described thus: LTEA_HepaRG_NQO1: Life Technologies and Expression Analysis (LTEA) Assay for NAD(P)H dehydrogenase [quinone] 1 (NQO1) using HepaRG (AID 2283526). As to conditions: mRNA level, 48 h; actives raise or lower the signal. The essentials:
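qRT-PCR read-out (Fluidigm TaqMan), normalized to three housekeeping genes, after 48 h chemical exposure of HepaRG cells. Concentrations: eight points, top 100 uM, half-log steps, 0.5% DMSO vehicle. Gain or loss of signal fitted relative to DMSO.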

Read-out in assay [2]: Nuclear factor erythroid 2-related factor 2 (Homo sapiens) (UniProt Q16236)
The assay can be described thus: LTEA_HepaRG_NFE2L2: Life Technologies and Expression Analysis (LTEA) Assay for Nuclear factor erythroid 2-related factor 2 (NFE2L2) Transcription Factor using HepaRG (AID 2283527). Conditions: mRNA level, 48 h; actives raise or lower the signal. Put shortly:
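Human liver HepaRG line treated in duplicate for 48 h with an eight-point series topping at 100 uM. Gene expression of NFE2L2 by qRT-PCR, bidirectionally fitted against the vehicle control.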

Read-out in assay [3]: succinate dehydrogenase complex iron sulfur subunit B (SDHB), SDHB (gene 6390)
The assay can be described thus: LTEA_HepaRG_SDHB: Life Technologies and Expression Analysis (LTEA) Assay for succinate dehydrogenase complex iron sulfur subunit B (SDHB) using HepaRG (AID 2283528). Conditions: mRNA level, 48 h; actives raise or lower the signal. Put shortly: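 SDHB transcript level read by TaqMan qRT-PCR, housekeeping-normalised (ACTB, GAPDH, POLR2A), after 48 h chemical treatment of plated HepaRG cells; eight concentrations top 100 uM, half-log steps, 0.5% DMSO, duplicates; fitted both directions against DMSO.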

Read-out in assay [4]: Signal transducer and activator of transcription 3 (Homo sapiens) (UniProt P40763)
The assay can be described thus: LTEA_HepaRG_STAT3: Life Technologies and Expression Analysis (LTEA) Assay for Signal transducer and activator of transcription (STAT3) using HepaRG (AID 2283529). Conditions: mRNA level, 48 h; actives raise or lower the signal. Put shortly: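 In this transcriptional endpoint, HepaRG cultures receive test chemicals at up to 100 uM for 48 h, tested in duplicate. STAT3 mRNA is normalized to ACTB, GAPDH and POLR2A.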

Read-out in assay [5]: sulfotransferase 2A1 (SULT2A1), SULT2A1 (gene 6822)
The assay is described as follows: LTEA_HepaRG_SULT2A1: Life Technologies and Expression Analysis (LTEA) Assay for sulfotransferase 2A1 (SULT2A1) using HepaRG (AID 2283531). Conditions: mRNA level, 48 h; actives raise or lower the signal. Put shortly: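 HepaRG, 48 h chemical exposure, 8-pt half-log curve from 100 uM in 0.5% DMSO, duplicates. Readout: TaqMan qRT-PCR of SULT2A1 mRNA, housekeeping-normalized. Bidirectional fit vs DMSO baseline.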

Read-out in assay [6]: Transforming Growth Factor (TGFA), TGFA (gene 7039)
The assay can be described thus: LTEA_HepaRG_TGFA: Life Technologies and Expression Analysis (LTEA) Assay for Transforming Growth Factor (TGFA) using HepaRG (AID 2283532). Conditions: mRNA level, 48 h; actives raise or lower the signal. Put shortly:
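Gene expression of TGFA was quantified by qRT-PCR after human HepaRG cells were treated for 48 h with test chemicals (eight concentrations, highest 100 uM, 0.5% DMSO). Activity in either direction was fitted relative to DMSO.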

Read-out in assay [7]: Transforming Growth Factor (TGFB1), TGFB1 (gene 7040)
The assay can be described thus: LTEA_HepaRG_TGFB1: Life Technologies and Expression Analysis (LTEA) Assay for Transforming Growth Factor (TGFB1) Transporter using HepaRG (AID 2283533). Conditions: mRNA level, 48 h; actives raise or lower the signal. The essentials:
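qRT-PCR readout of TGFB1 transcript in HepaRG lysates, normalized to three housekeeping genes; gain or loss of signal fitted relative to 0.5% DMSO vehicle. Exposure: 48 h, 8-point curve from 100 uM, duplicate wells.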

Read-out in assay [8]: TIMP1, TIMP1 (gene 7076)
The assay can be described thus: LTEA_HepaRG_TIMP1: Life Technologies and Expression Analysis (LTEA) Assay for TIMP1 using HepaRG (AID 2283534). As to conditions: mRNA level, 48 h; actives raise or lower the signal. The essentials:
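HepaRG, 48 h exposure, 8-pt half-log series from 100 uM in 0.5% DMSO, duplicates; TIMP1 transcript by Fluidigm qRT-PCR, housekeeping-normalized; bidirectional curve fit vs DMSO baseline.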

Read-out in assay [9]: Tumor necrosis factor receptor 1 (TNFRSF1A), TNFRSF1A (gene 7132)
The assay can be described thus: LTEA_HepaRG_TNFRSF1A: Life Technologies and Expression Analysis (LTEA) Assay for Tumor necrosis factor receptor 1 (TNFRSF1A) using HepaRG (AID 2283535). Conditions: mRNA level, 48 h; actives raise or lower the signal. Put shortly: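 HepaRG, 48 h plating then 48 h chemical exposure, serum-free induction media; 8-pt CRC from 100 uM, half-log, 0.5% DMSO vehicle, duplicates. Readout: TaqMan qRT-PCR (Fluidigm), housekeeping-gene normalized; bidirectional fit vs DMSO.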

Read-out in assay [10]: Thyroid Hormone Responsive (THRSP), THRSP (gene 7069)
The assay is described as follows: LTEA_HepaRG_THRSP: Life Technologies and Expression Analysis (LTEA) Assay for Thyroid Hormone Responsive (THRSP) using HepaRG (AID 2283536). Conditions: mRNA level, 48 h; actives raise or lower the signal. The essentials: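 Cell model: human HepaRG, approx. 100,000 cells/well, 0.5% DMSO vehicle. Exposure lasts 48 h; phenobarbital 1 mM serves as induction positive control. Gene expression is measured by qRT-PCR against three endogenous control genes.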

Read-out in assay [11]: Cellular tumor antigen p53 (Homo sapiens) (UniProt P04637)
The assay can be described thus: LTEA_HepaRG_TP53: Life Technologies and Expression Analysis (LTEA) Assay for Tumor Protein P53 (TP53) using HepaRG (AID 2283537). As to conditions: mRNA level, 48 h; actives raise or lower the signal. Put shortly: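 TP53 transcript measured by qRT-PCR, normalized to three housekeeping genes, after 48 h treatment of human HepaRG cultures with chemicals from 100 uM downward in half-log steps (0.5% DMSO vehicle, serum-free induction medium). Up- or down-regulation fitted against DMSO.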

Read-out in assay [12]: UDP glucuronosyltransferase (UGT1A1), UGT1A1 (gene 54658)
The assay is described as follows: LTEA_HepaRG_UGT1A1: Life Technologies and Expression Analysis (LTEA) Assay for UDP glucuronosyltransferase (UGT1A1) using HepaRG (AID 2283538). As to conditions: mRNA level, 48 h; actives raise or lower the signal. Put shortly:
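HepaRG, 48 h chemical exposure (top 100 uM, half-log 8-pt, 0.5% DMSO vehicle), duplicate wells; qRT-PCR (TaqMan, Fluidigm array) for UGT1A1 mRNA, housekeeping-normalized; bidirectional curve fit vs DMSO baseline.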

Read-out in assay [13]: UDP glucuronosyltransferase (UGT1A6), UGT1A6 (gene 54578)
The assay can be described thus: LTEA_HepaRG_UGT1A6: Life Technologies and Expression Analysis (LTEA) Assay for UDP glucuronosyltransferase (UGT1A6) using HepaRG (AID 2283539). Conditions: mRNA level, 48 h; actives raise or lower the signal. The essentials: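 qRT-PCR readout of UGT1A6 mRNA (normalized to ACTB/GAPDH/POLR2A) in differentiated HepaRG cells after 48 h chemical exposure; 8 concentrations, top 100 uM, half-log steps, 0.5% DMSO. Bidirectional curve fit relative to DMSO baseline.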

Read-out in assay [14]: X-box binding protein 1 (XBP1), XBP1 (gene 7494)
The assay can be described thus: LTEA_HepaRG_XBP1: Life Technologies and Expression Analysis (LTEA) Assay for X-box binding protein 1 (XBP1) using HepaRG (AID 2283540). Conditions: mRNA level, 48 h; actives raise or lower the signal. The essentials:
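HepaRG, 48 h exposure, 8-pt half-log CRC top 100 uM, 0.5% DMSO vehicle, duplicates. Readout: TaqMan qRT-PCR of XBP1 mRNA, housekeeping-normalised (ACTB/GAPDH/POLR2A); bidirectional fit vs DMSO baseline.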

A short description of assay [15]: LTEA_HepaRG_LDH_cytotoxicity: Cytotoxicity Assessment in the Life Technologies and Expression Analysis (LTEA) Assay (AID 2283563; active = hit-call score of the fitted dose curve at least 0.9, where 1 is the maximum). The essentials:
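HepaRG (human liver line), 48 h exposure, 8-pt half-log series from 100 uM, 0.5% DMSO vehicle, duplicates. Read-out: LDH in spent medium. Positive-direction fit vs DMSO baseline.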

Assay [16] can be described thus: TOX21_p53_BLA_p2_viability: Viability Assessment in the Tox21 HCT-116 p53 Agonism Beta-lactamase Assay, Phase 2 (AID 2283591; active = hit-call score of the fitted dose curve at least 0.9, where 1 is the maximum;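 also: actives lower the ATP signal meaning cytotoxicity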). Put shortly:
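HCT-116 p53-bla cells (4000/well) rested 5 h at 37C, then received compounds in DMSO (217-fold dilution) for 16 h at 37C, 5% CO2. After the CCF4 read, CellTiter-Glo was added; ATP luminescence was read after 30 min at room temperature.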

Assay [17] deals with Cellular tumor antigen p53 (Homo sapiens) (UniProt P04637). The assay is described as follows: TOX21_p53_BLA_p2_ratio: Tox21 HCT-116 p53 Agonism Beta-lactamase Assay, Ratio, Phase 2 (AID 2283592; active = hit-call score of the fitted dose curve at least 0.9, where 1 is the maximum). Put shortly: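 Readout: blue/green (460/530 nm) FRET emission ratio after 2 h CCF4-AM loading at room temperature, excitation 405 nm. HCT116 p53 bla cells, 16 h compound exposure at 37C, 5% CO2; agonist direction fitted against DMSO baseline.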
Chain of Cellular tumor antigen p53 (Homo sapiens) (P04637 whole entry, looked up): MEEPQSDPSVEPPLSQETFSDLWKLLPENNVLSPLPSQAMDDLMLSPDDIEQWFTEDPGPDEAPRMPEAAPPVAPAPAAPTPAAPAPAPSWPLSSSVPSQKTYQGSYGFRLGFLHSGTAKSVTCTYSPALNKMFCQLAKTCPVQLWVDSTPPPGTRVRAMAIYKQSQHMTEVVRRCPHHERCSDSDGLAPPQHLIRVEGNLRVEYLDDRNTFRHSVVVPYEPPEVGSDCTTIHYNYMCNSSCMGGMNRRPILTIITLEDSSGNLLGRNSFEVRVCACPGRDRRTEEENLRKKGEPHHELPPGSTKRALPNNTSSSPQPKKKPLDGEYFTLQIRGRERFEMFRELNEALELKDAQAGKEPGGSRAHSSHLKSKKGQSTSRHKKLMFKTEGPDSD

Assay [18] in a line: TOX21_p53_BLA_p3_viability: Viability Assessment in the Tox21 HCT-116 p53 Agonism Beta-lactamase Assay, Phase 3 (AID 2283593; active = hit-call score of the fitted dose curve at least 0.9, where 1 is the maximum;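 also: cells exposed to compound for 16 h before reading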). Put shortly:
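HCT-116 cells (4000/well) rested 5 h at 37C, then got DMSO compounds by pin tool (217-fold dilution) for 16 h at 37C, 5% CO2. After the bla read, CellTiter-Glo was added and luminescence read at 30 min, room temperature.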

Chain of Signal transducer and activator of transcription 3 (Homo sapiens) (P40763 whole entry, looked up): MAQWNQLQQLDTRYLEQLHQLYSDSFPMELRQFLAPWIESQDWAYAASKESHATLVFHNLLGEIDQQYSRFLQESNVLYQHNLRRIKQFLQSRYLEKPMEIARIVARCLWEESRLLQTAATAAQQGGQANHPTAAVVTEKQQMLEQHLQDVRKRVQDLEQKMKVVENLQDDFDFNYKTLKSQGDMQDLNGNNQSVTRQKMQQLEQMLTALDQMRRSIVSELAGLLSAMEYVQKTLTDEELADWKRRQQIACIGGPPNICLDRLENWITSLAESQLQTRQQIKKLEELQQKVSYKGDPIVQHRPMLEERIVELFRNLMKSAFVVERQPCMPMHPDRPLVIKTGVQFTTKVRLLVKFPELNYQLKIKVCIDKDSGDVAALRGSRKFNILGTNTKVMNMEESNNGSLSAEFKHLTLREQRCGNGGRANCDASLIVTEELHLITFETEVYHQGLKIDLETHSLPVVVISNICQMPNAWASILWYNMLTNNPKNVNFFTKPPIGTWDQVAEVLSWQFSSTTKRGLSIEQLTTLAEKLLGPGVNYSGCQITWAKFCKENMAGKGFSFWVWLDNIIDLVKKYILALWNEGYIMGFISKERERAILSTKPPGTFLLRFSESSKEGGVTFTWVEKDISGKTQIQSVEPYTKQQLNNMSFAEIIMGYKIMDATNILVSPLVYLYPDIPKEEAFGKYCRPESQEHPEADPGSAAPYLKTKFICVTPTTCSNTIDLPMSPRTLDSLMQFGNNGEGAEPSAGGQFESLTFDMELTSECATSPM
Chain of Nuclear factor erythroid 2-related factor 2 (Homo sapiens) (Q16236 whole entry, looked up): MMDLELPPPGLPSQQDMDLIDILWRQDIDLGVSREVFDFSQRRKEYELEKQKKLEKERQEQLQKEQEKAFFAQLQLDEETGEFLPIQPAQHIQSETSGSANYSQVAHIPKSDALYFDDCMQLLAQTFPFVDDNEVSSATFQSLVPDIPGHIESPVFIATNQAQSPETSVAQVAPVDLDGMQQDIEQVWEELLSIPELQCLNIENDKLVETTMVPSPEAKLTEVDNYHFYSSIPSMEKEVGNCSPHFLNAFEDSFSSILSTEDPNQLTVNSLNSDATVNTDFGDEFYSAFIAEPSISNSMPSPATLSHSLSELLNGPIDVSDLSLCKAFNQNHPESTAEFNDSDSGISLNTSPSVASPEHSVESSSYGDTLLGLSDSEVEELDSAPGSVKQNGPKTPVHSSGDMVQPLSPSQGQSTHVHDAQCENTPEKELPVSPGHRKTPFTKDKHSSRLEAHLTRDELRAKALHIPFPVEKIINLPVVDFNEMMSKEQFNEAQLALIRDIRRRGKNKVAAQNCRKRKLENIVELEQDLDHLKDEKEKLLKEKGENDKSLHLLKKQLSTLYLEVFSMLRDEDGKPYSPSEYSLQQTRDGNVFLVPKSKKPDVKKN

For orientation: AC50 means the midpoint of the concentration-response curve, whichever way the signal moves. For `CCOP(=S)(OCC)Oc1cc(C)nc(C(C)C)n1`, the result in assay [1], in assay [2], in assay [3], in [4], in assay [5] and in assay [6] was inactive. The result in assay [7], in [8], in assay [9], in assay [11], in assay [13] and in assay [14] was inactive. The call in assay [15], in assay [16], in assay [17] and in assay [18] was inactive. Besides, the AC50 in assay [10] was 73.3 µM (active); in assay [12] it was 10.5 µM (active); in assay [18], 49.5 µM (active).
As for `S=C1NCCN1`, the call in [1], in assay [2], in assay [3], in assay [4], in assay [5] and in [6] was inactive. Besides, the call in [7], in assay [8], in [9], in [10], in assay [11] and in [12] was inactive. Moreover, the result in assay [13], in assay [14], in [15], in assay [16], in assay [17] and in assay [18] was inactive.
Turning to `CCCSP(=O)(OCC)SCCC`, the molecule was called inactive in assay [1], in [2], in [3], in [4], in assay [5] and in [6]. Besides, the call in assay [7], in assay [8], in assay [9], in [10], in assay [13] and in assay [14] was inactive. The outcome in assay [15] was inactive. Besides, the AC50 in assay [12] was 22.8 µM (active).
`CCCCOC(=O)[C@@H](C)Oc1ccc(Oc2ccc(C#N)cc2F)cc1`: the call in [1], in assay [2], in assay [3], in assay [4], in [5] and in assay [6] was inactive. For the same molecule, the outcome in [7], in assay [8], in [9], in assay [10], in assay [11] and in assay [13] was inactive. Moreover, the outcome in [14], in assay [15], in [16] and in assay [17] was inactive. Further, the AC50 in assay [12] is 49.8 µM (active).
